Experimental data: PubChem BioAssay AID1159580 (chemical genetic matrix, 2015)
In all, about 5,500 compounds went through this assay and about 2,000 (36%) were called active. Inconclusive results (about 18%) are left out. Cut-off read from the data, not from the text of the source: active = normalized growth mostly below about 0.91 (no sharp cut-off); inconclusive = no clear call, values can overlap the other calls; inactive = mostly above about 0.92. The list shows a part of the results.

Assay: chemical genetic growth profiling, strain panel (AID 1159580);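 note: tested at 20 µM; growth read once vehicle control cultures reached saturation at 30 °C; 1 = growth at the plate median or of vehicle wells; lower values mean less growth of the strain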
Settings: growth OD

## C=CC(C1=CC(=O)C(OC)=CC1=O)c1ccccc1 (configuration not stated)
S. cerevisiae deletion strains, locus YJR075W, strain HOC1, stronger effect = lower value
  normalized growth: 0.88 (active)
S. cerevisiae deletion strains, locus YKL009W, strain mrt4, stronger effect = lower value
  normalized growth: 0.905 (inactive)
S. cerevisiae deletion strains, locus YKL068W, stronger effect = lower value
  normalized growth: 0.977 (inactive)
S. cerevisiae deletion strains, locus YKL085W, strain MDH1 (second series), stronger effect = lower value
  normalized growth: 0.954 (inactive)
S. cerevisiae deletion strains, locus YKL085W, strain MDH1, stronger effect = lower value
  normalized growth: 0.954 (inactive)
S. cerevisiae deletion strains, locus YKL160W, strain elf1, stronger effect = lower value
  normalized growth: 0.79 (active)
S. cerevisiae deletion strains, locus YKL190W, strain CNB1, stronger effect = lower value
  normalized growth: 0.866 (active)
S. cerevisiae deletion strains, locus YKR001C, strain vps1, stronger effect = lower value
  normalized growth: 0.774 (active)
S. cerevisiae deletion strains, locus YKR026C, strain gcn3, stronger effect = lower value
  normalized growth: 0.987 (inactive)
S. cerevisiae deletion strains, locus YKR091W, strain srl3, stronger effect = lower value
  normalized growth: 0.995 (inactive)
S. cerevisiae deletion strains, locus YLL001W, strain dnm1, stronger effect = lower value
  normalized growth: 0.885 (active)
S. cerevisiae deletion strains, locus YLL026W, stronger effect = lower value
  normalized growth: 0.85 (active)
S. cerevisiae deletion strains, locus YLL041C, strain sdh2, stronger effect = lower value
  normalized growth: 0.978 (inactive)
S. cerevisiae deletion strains, locus YLR027C, strain aat2, stronger effect = lower value
  normalized growth: 0.808 (active)
S. cerevisiae deletion strains, locus YLR039C, strain RIC1, stronger effect = lower value
  normalized growth: 0.519 (active)
S. cerevisiae deletion strains, locus YLR058C, strain SHM2, stronger effect = lower value
  normalized growth: 0.953 (inactive)
S. cerevisiae deletion strains, locus YLR102C, strain apc9, stronger effect = lower value
  normalized growth: 0.949 (inactive)
S. cerevisiae deletion strains, locus YLR113W, strain HOG1, stronger effect = lower value
  normalized growth: 0.663 (active)
S. cerevisiae deletion strains, locus YLR221C, strain rsa3, stronger effect = lower value
  normalized growth: 0.734 (active)
S. cerevisiae deletion strains, locus YLR258W, strain gsy2, stronger effect = lower value
  normalized growth: 0.875 (active)
S. cerevisiae deletion strains, locus YLR262C, strain YPT6 (second series), stronger effect = lower value
  normalized growth: 0.518 (active)
S. cerevisiae deletion strains, locus YLR262C, strain YPT6, stronger effect = lower value
  normalized growth: 0.405 (active)
S. cerevisiae deletion strains, locus YLR268W, strain sec22, stronger effect = lower value
  normalized growth: 0.888 (inactive)
S. cerevisiae deletion strains, locus YLR320W, strain mms22, stronger effect = lower value
  normalized growth: 0.379 (active)
S. cerevisiae deletion strains, locus YLR330W, strain CHS5, stronger effect = lower value
  normalized growth: 0.912 (active)
S. cerevisiae deletion strains, locus YLR342W, strain FKS1 (second series), stronger effect = lower value
  normalized growth: 0.603 (active)
S. cerevisiae deletion strains, locus YLR342W, strain FKS1, stronger effect = lower value
  normalized growth: 0.79 (active)
S. cerevisiae deletion strains, locus YLR357W, strain rsc2, stronger effect = lower value
  normalized growth: 1.04 (inactive)
S. cerevisiae deletion strains, locus YLR370C, strain arc18, stronger effect = lower value
  normalized growth: 0.949 (inactive)
S. cerevisiae deletion strains, locus YLR371W, strain rom2, stronger effect = lower value
  normalized growth: 0.937 (inactive)
S. cerevisiae deletion strains, locus YLR384C, strain iki3, stronger effect = lower value
  normalized growth: 0.978 (inactive)
S. cerevisiae deletion strains, locus YLR418C, strain cdc73, stronger effect = lower value
  normalized growth: 0.774 (active)
S. cerevisiae deletion strains, locus YML016C, strain PPZ1, stronger effect = lower value
  normalized growth: 0.959 (inactive)
S. cerevisiae deletion strains, locus YML032C, strain rad52, stronger effect = lower value
  normalized growth: 0.883 (active)
S. cerevisiae deletion strains, locus YML120C, strain ndi1, stronger effect = lower value
  normalized growth: 0.864 (active)
S. cerevisiae deletion strains, locus YML124C, strain tub3, stronger effect = lower value
  normalized growth: 0.963 (inactive)
S. cerevisiae deletion strains, locus YMR058W, strain fet3, stronger effect = lower value
  normalized growth: 0.921 (inactive)
S. cerevisiae deletion strains, locus YMR078C, strain ctf18, stronger effect = lower value
  normalized growth: 0.928 (inactive)
S. cerevisiae deletion strains, locus YMR125W, strain sto1, stronger effect = lower value
  normalized growth: 0.852 (active)
S. cerevisiae deletion strains, locus YMR129W, stronger effect = lower value
  normalized growth: 0.988 (inactive)
S. cerevisiae deletion strains, locus YMR205C, strain PFK2, stronger effect = lower value
  normalized growth: 0.784 (active)
S. cerevisiae deletion strains, locus YMR223W, strain ubp8, stronger effect = lower value
  normalized growth: 0.84 (active)
S. cerevisiae deletion strains, locus YMR231W, strain pep5, stronger effect = lower value
  normalized growth: 1.01 (inactive)
S. cerevisiae deletion strains, locus YMR263W, strain SAP30, stronger effect = lower value
  normalized growth: 0.926 (inactive)
S. cerevisiae deletion strains, locus YMR307W, strain GAS1, stronger effect = lower value
  normalized growth: 0.864 (inactive)
S. cerevisiae deletion strains, locus YNL067W, strain RPL9B, stronger effect = lower value
  normalized growth: 0.873 (inactive)
S. cerevisiae deletion strains, locus YNL071W, strain lat1, stronger effect = lower value
  normalized growth: 0.213 (active)
S. cerevisiae deletion strains, locus YNL128W, strain TEP1, stronger effect = lower value
  normalized growth: 0.906 (inactive)
S. cerevisiae deletion strains, locus YNL153C, strain GIM3, stronger effect = lower value
  normalized growth: 0.972 (inactive)
S. cerevisiae deletion strains, locus YNL183C, strain NPR1, stronger effect = lower value
  normalized growth: 0.871 (inactive)
S. cerevisiae deletion strains, locus YNL209W, strain ssb2, stronger effect = lower value
  normalized growth: 0.908 (active)
S. cerevisiae deletion strains, locus YNL233W, strain BNI4, stronger effect = lower value
  normalized growth: 0.808 (active)
S. cerevisiae deletion strains, locus YNL248C, strain rpa49, stronger effect = lower value
  normalized growth: 0.842 (active)
S. cerevisiae deletion strains, locus YNL250W, strain rad50, stronger effect = lower value
  normalized growth: 0.956 (inactive)
S. cerevisiae deletion strains, locus YNL271C, strain bni1, stronger effect = lower value
  normalized growth: 0.958 (inactive)
S. cerevisiae deletion strains, locus YNL298W, strain CLA4, stronger effect = lower value
  normalized growth: 0.919 (inactive)
S. cerevisiae deletion strains, locus YNL307C, strain MCK1, stronger effect = lower value
  normalized growth: 0.302 (active)
S. cerevisiae deletion strains, locus YNL322C, strain KRE1 (second series), stronger effect = lower value
  normalized growth: 0.969 (inactive)
S. cerevisiae deletion strains, locus YNL322C, strain KRE1, stronger effect = lower value
  normalized growth: 0.928 (inactive)
S. cerevisiae deletion strains, locus YNR049C, strain mso1, stronger effect = lower value
  normalized growth: 0.992 (inactive)
S. cerevisiae deletion strains, locus YNR052C, strain pop2, stronger effect = lower value
  normalized growth: 0.954 (inactive)
S. cerevisiae deletion strains, locus YOL006C, strain TOP1, stronger effect = lower value
  normalized growth: 0.69 (inactive)
S. cerevisiae deletion strains, locus YOL012C, strain htz1
  normalized growth: 0.631 (inactive)
S. cerevisiae deletion strains, locus YOL147C, strain pex11, stronger effect = lower value
  normalized growth: 0.926 (active)
S. cerevisiae deletion strains, locus YOR001W, strain rrp6, stronger effect = lower value
  normalized growth: 0.943 (inactive)
S. cerevisiae deletion strains, locus YOR061W, strain CKA2, stronger effect = lower value
  normalized growth: 0.956 (inactive)
S. cerevisiae deletion strains, locus YOR069W, strain VPS5, stronger effect = lower value
  normalized growth: 0.958 (inactive)
S. cerevisiae deletion strains, locus YOR070C, strain gyp1, stronger effect = lower value
  normalized growth: 0.79 (active)
S. cerevisiae deletion strains, locus YOR080W, strain dia2, stronger effect = lower value
  normalized growth: 0.996 (inactive)
S. cerevisiae deletion strains, locus YOR083W, strain WHI5, stronger effect = lower value
  normalized growth: 0.905 (inactive)
S. cerevisiae deletion strains, locus YOR106W, strain vam3, stronger effect = lower value
  normalized growth: 0.739 (active)
S. cerevisiae deletion strains, locus YOR136W, strain idh2, stronger effect = lower value
  normalized growth: 0.942 (inactive)
S. cerevisiae deletion strains, locus YOR144C, strain elg1, stronger effect = lower value
  normalized growth: 0.973 (inactive)
S. cerevisiae deletion strains, locus YOR184W, strain ser1, stronger effect = lower value
  normalized growth: 0.536 (active)
S. cerevisiae deletion strains, locus YOR231W, strain MKK1, stronger effect = lower value
  normalized growth: 0.853 (active)
S. cerevisiae deletion strains, locus YOR265W, strain rbl2, stronger effect = lower value
  normalized growth: 0.93 (inactive)
S. cerevisiae deletion strains, locus YOR270C, strain vph1, stronger effect = lower value
  normalized growth: 0.761 (active)
S. cerevisiae deletion strains, locus YOR290C, strain snf2, stronger effect = lower value
  normalized growth: 0.89 (inactive)
S. cerevisiae deletion strains, locus YOR316C, strain cot1, stronger effect = lower value
  normalized growth: 0.96 (inactive)
S. cerevisiae deletion strains, locus YPL051W, strain arl3, stronger effect = lower value
  normalized growth: 0.737 (active)
S. cerevisiae deletion strains, locus YPL055C, strain LGE1, stronger effect = lower value
  normalized growth: 0.816 (inactive)
S. cerevisiae deletion strains, locus YPL078C, strain atp4, stronger effect = lower value
  normalized growth: 0.868 (active)
S. cerevisiae deletion strains, locus YPL106C, strain sse1, stronger effect = lower value
  normalized growth: 1.03 (inactive)
S. cerevisiae deletion strains, locus YPL240C, strain hsp82, stronger effect = lower value
  normalized growth: 0.904 (active)
S. cerevisiae deletion strains, locus YPL241C, strain CIN2, stronger effect = lower value
  normalized growth: 0.962 (inactive)
S. cerevisiae deletion strains, locus YPL256C, strain CLN2, stronger effect = lower value
  normalized growth: 0.75 (active)
S. cerevisiae deletion strains, locus YPR119W, strain clb2, stronger effect = lower value
  normalized growth: 0.966 (inactive)
S. cerevisiae deletion strains, locus YPR141C, strain kar3, stronger effect = lower value
  normalized growth: 0.971 (inactive)
S. cerevisiae deletion strains, locus YPR163C, strain tif3, stronger effect = lower value
  normalized growth: 0.766 (active)
S. cerevisiae deletion strains, locus YPR167C, strain met16, stronger effect = lower value
  normalized growth: 0.959 (inactive)
S. cerevisiae deletion strains, strain wtn01, stronger effect = lower value
  normalized growth: 0.846 (active)
S. cerevisiae strains, strain wild type, stronger effect = lower value
  normalized growth: 0.805 (active)
